# DT40 TDP1 no CPT: qHTS for Inhibitors of human tyrosyl-DNA phosphodiesterase 1 (TDP1): qHTS in cells in absence of CPT. Potency, µM (doses to about 46.2 µM), inactives show top-dose activity change, negative = growth inhibition, hits mostly inhibitors. DT40 Tdp1-/- hTDP1 cells, no CPT, ATP luminescence, 48 h. 420,000 tested, 15% active. AID 686978, 2013; note: nearly all actives have a fitted effect of over 55% in size
#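 DT40 Tdp1-/-;hTDP1 cells, no CPT (DMSO vehicle only), 400 cells/well; compounds pin-transferred; ≥48 hr, 37 °C; CellTiter-Glo 30 min RT dark, luminescence read.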
# RORg inh: qHTS for inhibitors of ROR gamma transcriptional activity; Drosophila S2 Gal4-RORgamma UAS-luciferase reporter, 20 h; 310,000 tested, 5.4% active; Potency, µM (series often up to 53.6 µM), inactives show at the top dose activity change, negative = inhibition, actives largely listed as inhibitors; note: nearly all actives have a fitted effect of over 60% in size
#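 Compounds are pin-transferred onto Drosophila Schneider cells expressing a copper-inducible Gal4–ROR gamma transactivation domain fusion. After 1 hr, copper sulfate is added to 700 uM final; luciferase is read 20 hr later.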
# DT40 TDP1 CPT: qHTS for Inhibitors of human tyrosyl-DNA phosphodiesterase 1 (TDP1): qHTS in cells in presence of CPT | chicken DT40 Tdp1-/-;hTDP1 cells + 20 nM CPT, ATP luminescence, 48 h | 420,000 tested, 12% active | Potency, µM (doses to about 46.2 µM), for inactives: top-dose activity change, negative = growth inhibition, most hits filed as inhibitors | AID 686979, 2013; note: nearly all actives have a fitted effect of over 55% in size
#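 Cell growth measured by CellTiter-Glo luminescence after a minimum 48 h, 37 C compound exposure with 20 nM CPT in Tdp1-knockout DT40 cells stably expressing hTDP1, seeded 400/well; qHTS titration format.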
# TDP1 block: qHTS Assay for Inhibitors of Tyrosyl-DNA Phosphodiesterase (TDP1). Tyrosyl-DNA phosphodiesterase 1 (Homo sapiens), Q9NUW8. recombinant TDP1, AlphaScreen DNA substrate cleavage. Potency, µM (series often up to 130 µM), for inactives: at the top dose activity change, negative = inhibition, usual class: inhibitors. 350,000 tested, 0.28% active. AID 485290, 2010; note: nearly all actives have a fitted effect of over 40% in size
# Target sequence (Q9NUW8 whole entry, looked up): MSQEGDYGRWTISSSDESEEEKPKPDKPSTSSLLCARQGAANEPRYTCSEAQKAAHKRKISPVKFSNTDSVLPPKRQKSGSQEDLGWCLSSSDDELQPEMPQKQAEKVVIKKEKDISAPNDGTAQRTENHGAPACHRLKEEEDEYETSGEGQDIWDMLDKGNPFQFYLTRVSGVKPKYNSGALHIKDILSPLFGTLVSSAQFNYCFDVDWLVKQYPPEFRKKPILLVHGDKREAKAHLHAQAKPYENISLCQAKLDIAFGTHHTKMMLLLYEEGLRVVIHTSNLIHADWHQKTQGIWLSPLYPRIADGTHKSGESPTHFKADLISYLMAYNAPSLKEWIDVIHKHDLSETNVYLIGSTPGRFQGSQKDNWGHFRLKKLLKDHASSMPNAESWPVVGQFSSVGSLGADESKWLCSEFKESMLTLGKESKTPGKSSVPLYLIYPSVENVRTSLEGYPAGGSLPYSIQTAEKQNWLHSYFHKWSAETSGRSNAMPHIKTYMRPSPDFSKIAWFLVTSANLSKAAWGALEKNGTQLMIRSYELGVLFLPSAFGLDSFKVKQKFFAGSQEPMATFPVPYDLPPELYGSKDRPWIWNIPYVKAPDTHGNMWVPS
#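 Compounds were preincubated with Tdp1 (1 nM final) for 15 min at room temperature before substrate (15 nM final) started a 5 min reaction; beads (10 ug/ml final) were then added for 10 min before AlphaScreen detection.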
# Gal4-VP16 FLuc: VP16 counterscreen qHTS for inhibitors of ROR gamma transcriptional activity; Drosophila S2 Gal4-VP16 UAS-luciferase, luminescence, 20 h; Potency, µM (series often up to 53.6 µM), for inactives: top-dose activity, negative = inhibition, most hits filed as inhibitors; 310,000 tested, 3.5% active;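 note: Gal4-VP16 expression switched on by copper sulfate through the metallothionein promoter; nearly all actives have a fitted effect of over 50% in size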
# Active calls of the source: *; ? = inconclusive; . = no result given; [ ] = remark or other dose. Most compounds without a hit are left out; they make up all but 19% or so of the library. Calls come from the whole dose curve; as a rule, active = well fitted curve in the direction sought with a large enough effect; inconclusive = small, poorly fitted or top-dose-only effect, or another doubt; inactive = no such curve, though single readings can be large; an effect the other way counts as inactive or inconclusive. % is set by controls: 0 for no effect and ±100 for the full control effect; potency is the fitted concentration of half-maximal effect.
SMILES,DT40 TDP1 no CPT,RORg inh,DT40 TDP1 CPT,TDP1 block,Gal4-VP16 FLuc
CNc1nc(-c2ccccc2CN(C)C)nc2ccccc12,?,?,?,.,-19%
O=C(C[C@@H]1C/C=C/CC[C@@H](Cc2ccc(F)cc2)C(=O)OCCNC1=O)N[C@H](CO)Cc1ccccc1,?,.,?,-1%,.
COC(=O)c1ccc(C(=O)OC)c(NC(=O)CSCC(=O)O)c1,-7%,0%,-6%,-3%,-3%
C=CCNC(=S)N/N=C/c1ccc(-c2ccc(Cl)cc2Cl)o1,5.8µM*,.,5.2µM*,.,.
CCOC(=O)c1cc(Br)c(=O)n2ccccc12,?,-7%,-15%,1%,?
Cc1ccc(S(=O)(=O)N2CCN(C(=O)c3cc(-c4ccc(Br)cc4)n[nH]3)CC2)c(C)c1,12µM*,.,16µM*,4%,.
CCCCCC(=O)N1C[C@H](n2cc(-c3ccc(F)cc3)nn2)[C@@H](O)C[C@@H]1c1ccc(OC)cc1,-30%,.,2%,.,.
COc1ccc(NS(=O)(=O)c2ccc(C)c(C(=O)NC3CCN(Cc4ccccc4)CC3)c2)cc1,?,11%,16µM*,1%,-1%
COc1ccc2[nH]cc(CCNc3ncnc4ccc(-c5ccccc5OC)cc34)c2c1,?,53%,?,.,7%
COCOc1cccc(CN2CCC(C)(Oc3cccc(OC)c3)C2)c1 (configuration not stated),?,.,18µM*,.,.
Cc1cc(C)n(CC(=O)NNC(=O)COc2ccc(F)cc2Br)n1,-29%,.,-4%,-1%,.
CCNC(=O)C1(C)CCN1CCC(=O)c1ccc(Br)cc1 (configuration not stated),16µM*,.,21µM*,.,.
CCOC(=O)C1=C(C)N(CC(C)C)C(=O)/C1=C\c1cccs1,?,-2%,3%,4%,-3%
O=C(O)C1C2C=CC(C2)C1C(=O)NCc1ccc(Cl)c(Cl)c1 (configuration not stated),-4%,42%,15µM*,-8%,2%
O=C(Nc1ccc2ccccc2c1)C(c1ccccc1)n1c(=O)c(-c2cc3ccccc3[nH]2)nc2ccccc21 (configuration not stated),16µM*,.,?,.,.
Cc1cc(OCc2cc(C(=O)N(C)CCc3cnn(C)c3)no2)cc(C)c1Cl,21µM*,12%,13µM*,1%,-12%
Cc1ccc(C(=O)N2CCCCC2C(=O)O)cc1S(=O)(=O)N1CCCCC1 (configuration not stated),-10%,.,19%,0%,.
O=C(COc1ccccc1)Nc1nnc(-c2ccccc2Cl)o1,-24%,.,-20%,.,.
Cc1ccc(CSc2nnc3nc(C)cc(C)n23)cc1,-30%,12%,-8%,2%,1%
Nc1nonc1-n1nnc(C(=O)N/N=C/c2ccoc2)c1CSc1ccc(Cl)cc1,-22%,7.1µM*,-10%,4%,13µM*
COc1ccc(C)cc1NC(=O)C/C(C)=N/NC(=O)Cc1cccc2ccccc12,-22%,?,-22%,.,?
COc1cccc(-n2cnc3cccc(N)c32)c1,?,-5%,-31%,9%,17%
N#C/C(=C(/O)COC(=O)CSc1ccc(Cl)cc1)c1nc2ccccc2[nH]1,5.2µM*,10µM*,18µM*,8%,11µM*
Cc1ccc(OCC(=O)Nc2ccccc2N2CCCC2)c(C)c1,29µM*,-11%,?,2%,-27%
Cc1ccc(Cl)cc1N1CCN(C(=O)c2cnc(N3CCOCC3)c3ccccc23)CC1,6.5µM*,.,5.8µM*,3%,.
SMILES,DT40 TDP1 no CPT,RORg inh,DT40 TDP1 CPT,TDP1 block,Gal4-VP16 FLuc
O=C(NC(=S)Nc1ccccc1Cl)c1cncc(C#Cc2ccccc2)c1,-4%,-32%,-8%,0%,-5%
COc1ccc(-c2nc(CSCC(=O)NC3CCCc4ccccc43)c(C)o2)cc1OC (configuration not stated),21µM*,-16%,?,7%,7%
CC1c2cc3c(cc2CCN1C(=O)c1ccc(Cl)cc1)OCCCO3 (configuration not stated),13µM*,22%,16µM*,5%,0%
CCCc1cc(=O)oc2cc(OCC(=O)Nc3cc(C)on3)ccc12,-11%,5%,-14%,0%,4%
COCCSc1nnc(NC(=O)COC)s1,-4%,-32%,?,6%,14%
COc1cccc2[nH]c3c(=O)[nH]cnc3c12,6%,-4%,3%,.,1%
Cc1ccc(C(C)C)c(OCC(=O)NCC2(N3CCOCC3)CCCCC2)c1,7.3µM*,.,9.2µM*,-1%,.
COc1ccc(NC(=O)C2(C)CCN2C(=O)Cc2ccc(Cl)cc2Cl)cc1OC (configuration not stated),21µM*,.,18µM*,.,.
CCc1ccc(N(C(=O)c2ccco2)C(C(=O)NC2CCCC2)c2ccco2)cc1 (configuration not stated),16µM*,.,?,.,.
COc1ccc(/C=C\C(=O)Oc2cccc(/C=N/NC(=O)Cc3ccc(OC)c(OC)c3)c2)cc1,?,-28%,?,4%,13µM*
Cn1c(=O)[nH]c(=O)c2c1nc(NC1CCCC1)n2Cc1ccccc1,?,-2%[1.91 µM],?,.,26%
COc1ccc(NC(=O)C2CCCNC2)cc1OCC(C)C (configuration not stated),?,12%,?,8%,-1%
Cc1nc(C)c(C(=O)N2CCc3c(cnc(C)c3CNC(=O)c3cncs3)C2)s1,-9%,.,16%[9.04 µM],.,.
CON(C)C(=O)CC(CNC(=O)OC(C)(C)C)c1ccc(Cl)cc1 (configuration not stated),15µM*,.,?,1%,.
CCOc1ccccc1C(=O)NC1CCN(CC(=O)Nc2cc(OC)ccc2OC)CC1,16µM*,1%,21µM*,.,-23%
Clc1ccc(CSc2ncnc3c2ncn3C2CCCCO2)cc1 (configuration not stated),16µM*,.,?,.,.
COCCNCc1ccc(C(C)C)cc1,-18%,-6%,-22%,8%,3%[10 µM]
CCOc1ccc(CCNC(=O)c2ccc(CSCc3ccccc3C)o2)cc1OCC,16µM*,.,16µM*,5%,.

# Assay outcomes from PubChem.
